Screening results from PubChem BioAssay.
Pf growth 96h – P. falciparum growth inhibition at 96 hour, primary screen for plastid delayed-death inhibitors. 6.9% of 320,000 active. P. falciparum luciferase reporter growth, 96 h. Potency, µM (highest dose often 28.7 µM), without a hit: top-dose activity change, negative = inhibition, usual class: inhibitors. AID 504834; also: potency is read from the fitted curve at half-maximal effect
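Compounds incubated with erythrocytes infected by luciferase-expressing P. falciparum (2% hematocrit, 0.05% parasitemia final) for 96 hours, 37 C in 5% CO2. Growth inhibition scored as decreased luciferase luminescence.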
Sm TGR block – S. mansoni TGR enzyme inhibition; Potency, µM (highest dose often 114 µM), for inactives: at the highest dose activity change, negative = inhibition, most hits filed as inhibitors; purified TGR, DTNB reduction, TNB absorbance 405 nm; 3% of 360,000 active; also: potency is read from the fitted curve at half-maximal effect; nearly all actives have a fitted effect of over 60% in size
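First, TGR (20 nM dispensed) and NADPH were mixed with compound. Second, a 15 min room-temperature incubation followed. Third, further NADPH and then DTNB were added to start the reaction. Finally, TNB absorbance was monitored kinetically.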
FBPA Giardia inh – inhibitors of Giardia lamblia fructose-1,6-bisphosphate aldolase; purified Giardia FBPA; AID 2451; A8B2U2; 0.71% of 290,000 active; Potency, µM (series often up to 59.6 µM), for inactives: at the top dose activity, negative = inhibition, usual class: inhibitors; also: potency is read from the fitted curve at half-maximal effect; nearly all actives have a fitted effect of over 55% in size
Target sequence (A8B2U2 whole entry, looked up): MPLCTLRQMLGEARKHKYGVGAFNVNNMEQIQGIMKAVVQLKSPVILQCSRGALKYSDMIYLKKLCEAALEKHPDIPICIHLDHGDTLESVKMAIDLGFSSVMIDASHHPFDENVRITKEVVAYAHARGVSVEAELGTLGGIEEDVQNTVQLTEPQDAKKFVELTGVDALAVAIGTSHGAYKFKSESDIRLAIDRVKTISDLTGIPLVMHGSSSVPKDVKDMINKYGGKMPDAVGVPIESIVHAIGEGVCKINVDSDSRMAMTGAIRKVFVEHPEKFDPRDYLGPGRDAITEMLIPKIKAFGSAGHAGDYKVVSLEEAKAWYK
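Giardia FBPA (40 nM reagent) was preincubated 10 min at RT with compound (up to 57.5 uM final), then substrate plus GAPDH/TPI/NAD/arsenate coupling system with diaphorase/resazurin was added; resorufin fluorescence (525/598 nm) was read after 20 min.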
Pf growth 48h – inhibits P. falciparum growth in the first generation, 48 h | Potency, µM (doses to about 28.7 µM), for inactives: top-dose activity change, negative = inhibition, actives largely listed as inhibitors | AID 504832 | 5.9% of 310,000 active | P. falciparum luciferase growth in erythrocytes, 48 h; also: potency is read from the fitted curve at half-maximal effect
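In quantitative HTS format, infected erythrocytes bearing luciferase-reporter parasites were treated for a single generation at 37 C. Luminescence after adding detection reagent served as the growth measure.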
HCMV antiviral – blocks human cytomegalovirus replication. HFF cells, HCMV-luciferase reporter, 72 h; active compounds read low. activity change, negative = inhibition, % at 57.5 µM. 4.5% of 410,000 active. AID 1259415; in the data active = activity change below about -60%; inconclusive = no clear call, values can overlap the other calls; inactive = above about -39%
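Luciferase read-out from HCMV-luciferase-infected HFFs (MOI 1 PFU/cell) 72 h post infection at 37C; compounds added after 16 h cell attachment; activity normalized between buffer-only basal and Salinomycin (10uM) inhibitor controls.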
Numbers without * were called inactive; ? = inconclusive; . = not tested or not shown; [ ] = remark or other dose. A selection: hits, their analogues and other compounds. The true share with any hit is near 14%. Unless noted, calls follow the shape of the dose curve; as a rule, active = well fitted curve in the direction sought with a large enough effect; inconclusive = small, poorly fitted or top-dose-only effect, or another doubt; inactive = no such curve, though single readings can be large; an effect the other way counts as inactive or inconclusive. % is scaled to controls: 0 for no effect and ±100 for the full control effect.

SMILES	Pf growth 96h	Sm TGR block	FBPA Giardia inh	Pf growth 48h	HCMV antiviral
CC[n+]1c(-c2ccc(C)cc2)csc1Nc1c(C)n(C)n(-c2ccccc2)c1=O	?	-1%	10%	-7%	-88*
COC(=O)c1ccc(NC(=O)CC2C(=O)N(c3ccccc3)C(=O)N2Cc2ccco2)cc1 (centres undefined)	.	?	.	.	17
C[C@@H]1OC(Oc2ccccc2-c2cc(=O)c3c(O)cc(O)c([C@@H]4O[C@H](CO)[C@@H](O)[C@H](O)[C@H]4O)c3o2)[C@H](O)[C@H](O)[C@H]1O (some centres undefined)	.	.	0%	.	.
COc1ccc(CN2CCC(C(=O)N3CCN(c4ccccc4F)CC3)CC2)cc1OC	19%	-3%	1%	-1%	43
Cc1ncoc1C(=O)Nc1ccccc1-c1ccccc1	?	1µM*	5%	1%	-20
COc1cccc(-c2cc(NCc3cccs3)ncn2)c1	.	.	-17%	.	.
Clc1ccc(C2[C@H]3CN(Cc4cccnc4)[C@H](c4ccccc4)C34CC2(c2cccnc2)C4)cn1 (some centres undefined)	4.7µM*	?	-1%	10µM*	-15
CNc1nc(NCCOc2ccccc2Cl)c2sccc2n1	.	.	.	.	-8
COc1ccc(S(=O)(=O)N2CCCCC2)cc1NC(=O)Cc1ccsc1	13µM*	-8%	.	?	-1
COc1ccc(Br)cc1CN1CCN(CCO)CC1	-20%	-23%	-7%	12%	-7
S=C(NCc1ccco1)Nc1ccc(Oc2ccc(Cl)cc2)cc1	?	-12%	0%	?	-60*
COc1ccccc1CN(C)C(=O)CN1CCN(C(=O)c2cccs2)CC1	-27%	-28%	.	?	24
C/C(=N\NC(=O)C1CC1)c1ccc(Cl)cc1	5.2µM*	-4%	2%	?	-9
COc1cccc(N2CCN(C(=O)c3ccc(CS(=O)Cc4ccc(Cl)cc4)o3)CC2)c1 (centres undefined)	?	?	14%	-17%	-17
CCCCCCN1C[C@H](O)[C@@H](n2cc(-c3ccc(F)cc3)nn2)C[C@@H]1c1ccccc1	.	.	.	.	7
CCCCc1ccc(NC(=O)CSc2nc(=O)n(CCN(C)C)c3c2CCC3)cc1	?	-8%	.	12µM*	-38
COc1ccc(S(=O)(=O)c2c(O)c3ccc(C(=O)Nc4cccc(F)c4)cc3[nH]c2=O)cc1	8%	2%	19%	9%	-22
COc1ccc(C(C)=O)cc1CN1C(=O)NC2(CCCCCCC2)C1=O	8%	-3%	5%	32%	-19
CC(C)(C)n1ncc2c(=O)n(CC(=O)NCc3ccco3)cnc21	12%	45µM*	6%	291%	44
Cn1c(=O)c2cc(S(=O)(=O)NC(C(=O)N3CCCCCC3)c3ccccc3)ccc2n(C)c1=O (centres undefined)	10µM*	2%	0%	.	7
NC(=O)c1cc(NC(=O)c2cc(Br)c(Br)s2)cc(C(N)=O)c1	8.3µM*	5%	1%	-15%	-9
CNC(=O)Nc1ccc2snnc2c1	12µM*	-5%	-4%	.	8
CCCCCC[n+]1c(-c2ccc(Cl)cc2Cl)csc1Nc1ccccc1	?	-3%	3%	1.2µM*	-6
Cc1cccc(C)c1Nc1nnc(SCC(=O)Nc2cc(S(=O)(=O)N3CCCCC3)ccc2Cl)s1	?	3%	-4%	13µM*	?
COc1ccccc1C(CNC(=O)c1cccc(S(=O)(=O)N2c3ccccc3CC2C)c1)N(C)C (centres undefined)	.	.	.	.	26
SMILES	Pf growth 96h	Sm TGR block	FBPA Giardia inh	Pf growth 48h	HCMV antiviral
COc1ccc(C[C@@H]2CN3C(=NC[C@@H]3C)N2C[C@H](C)NC(=O)CCC2CCCCC2)cc1	?	25µM*	-6%	?	4
CCCCCCN1C2=NCCCN2c2ccccc21	12µM*	6%	0%	?	?
Cn1cc(S(=O)(=O)N2CCCCCC2)cc1C(=O)N1CCN(c2ccccc2F)CC1	.	8%	.	.	-6
COc1ccccc1NC(=O)NCCN1CCNC1=O	6%	7%	8%	3%	30
CC(=O)Nc1ccc(NC(=O)C2CCN(S(C)(=O)=O)CC2)cc1	.	.	.	.	26
Cn1c(Oc2ccc(Cl)cc2)c(C=O)c2ccccc21	9.3µM*	11%	-1%	?	-13
COc1ccc(Cl)cc1-c1n[nH]c(=S)n1Cc1ccccc1	?	0%	22%	-1%	17
Cc1ccc2nc(-c3ccc(F)cc3)c(NC(C)(C)CC(C)(C)C)n2c1	.	-10%	.	.	0
Cc1cc(/C([O-])=C(/C(=S)Nc2ccc(F)cc2)[n+]2ccccc2)c(C)n1Cc1ccccc1Cl	9.3µM*	3%	-11%	?	22
